Data as given in the supplement of paper PMC7411640.
Structures can show the parent of a compound that is named as a salt.

system: MDA-MB-468; assay: phospho-S6 immunofluorescence (DAPI-normalised), per-plate z-score; higher = higher phospho-S6 signal (less pathway suppression); conditions: co-treatment: GDC0941 450 nM; 24 h
Description: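 GPCR-targeted compound library (MedChemExpress HY-L006) tested on MDA-MB-468 PTEN-null TNBC cells in 384-well plates at 0.1, 1 or 10 uM, combined with vehicle, GDC0941 450 nM or lapatinib 1 uM, for 24 h. Phospho-S6 (S240/244) immunofluorescence normalised to DAPI and expressed as a per-plate z-score; values are the mean of biological triplicates.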

Row | SMILES | phospho-S6 immunofluorescence (z-score)
1 | CC(C)COc1ccc(CNC(=O)N(Cc2ccc(F)cc2)C2CCN(C)CC2)cc1 [Pimavanserin] (compound 10 µM) | -2.66
2 | CNC(=C[N+](=O)[O-])NCCSCc1ccc(CN(C)C)o1 [Ranitidine (hydrochloride)] (compound 10 µM) | 0.47
3 | Cc1noc(-c2ccc(-c3ccc(CC(=O)O)cc3)cc2)c1NC(=O)OC(C)c1ccccc1Cl (configuration not stated) (compound 10 µM) | 0.23
4 | Cc1ccc(N(CC2=NCCN2)c2cccc(O)c2)cc1 [Phentolamine (mesylate)] (compound 10 µM) | -0.17
5 | O=c1n(CCCN2CCN(c3cccc(Cl)c3)CC2)nc2ccccn12 [Trazodone (hydrochloride)] (compound 10 µM) | 0.41
6 | CCCCc1nc(Cl)c(CO)n1Cc1ccc(-c2ccccc2-c2nnn[nH]2)cc1 [Losartan (potassium)] (compound 10 µM) | 0.74
7 | O=c1ccccn1CC1(O)CCN(Cc2ccccc2)CC1 (compound 10 µM) | 0.52
8 | Cc1cc2c(cc1CC(=O)c1sccc1S(=O)(=O)Nc1onc(C)c1Cl)OCO2 [Sitaxsentan (sodium)] (compound 10 µM) | 0.35
9 | CNCC(O)c1ccc(O)c(O)c1 [L-Epinephrine] (compound 10 µM) | 0.44
10 | CCCc1c2oc(C(=O)O)cc(=O)c2cc2c(=O)cc(C(=O)O)n(CC)c12 [Nedocromil] (compound 10 µM) | -0.69
11 | COc1cc(C(=O)NS(=O)(=O)c2ccccc2C)ccc1Cc1cn(C)c2ccc(NC(=O)OC3CCCC3)cc12 [Zafirlukast] (compound 10 µM) | -2.01
12 | CCCCCNC(=N)N/N=C/c1c[nH]c2ccc(OC)cc12 [Tegaserod (maleate)] (compound 10 µM) | -6
13 | Cc1cc2c(cc1Cl)N(C(=O)Nc1ccc(Oc3cccnc3C)nc1)CC2 (compound 10 µM) | -3.98
14 | Cc1ccc(-c2n[nH]c3c2C(c2cccc(O)c2)N(c2ccc(C(=O)O)cc2)C3=O)cc1 (configuration not stated) (compound 10 µM) | 0
15 | CC1(C)O[C@@H]2C[C@H]3[C@@H]4C[C@H](F)C5=CC(=O)C=C[C@]5(C)[C@@]4(F)[C@@H](O)C[C@]3(C)[C@]2(C(=O)CO)O1 [Fluocinolone (Acetonide)] (compound 10 µM) | -0.92
16 | CCCCCCCCOc1ccccc1C(=O)Nc1ccc(C(=O)OCC[N+](C)(CC)CC)cc1 [Otilonium (bromide)] (compound 10 µM) | -1.43
17 | C[C@H]1C[C@H]2[C@@H]3CCC4=CC(=O)C=C[C@]4(C)[C@H]3C(=O)C[C@]2(C)[C@@]1(O)C(=O)CO [Meprednisone] (compound 10 µM) | 0.11
18 | COc1nc(C)nc(Cl)c1NC1=NCCN1 [Moxonidine] (compound 10 µM) | 0.49
19 | Cc1ccc(NC(=S)NNc2c([N+](=O)[O-])cc(C(F)(F)F)cc2[N+](=O)[O-])cc1Cl (compound 10 µM) | 0.79

Row | SMILES | phospho-S6 immunofluorescence (z-score)
20 | CC(C)Cc1ccc([C@@H](C)C(=O)NS(C)(=O)=O)cc1 [Reparixin (L-lysine salt)] (compound 10 µM) | -1.6
21 | O=C(NCCCN1CCC2(CC1)OCc1ccccc12)[C@H]1CCCN1Cc1ccccc1 (compound 10 µM) | -1.61
22 | COc1cc2c(cc1OC)CN(C(=O)[C@@H](NCc1ccncc1)C(C)(C)C)CC2 (compound 10 µM) | 0.85
23 | C[C@@H]1C[C@H]2[C@@H]3CCC4=CC(=O)C=C[C@]4(C)[C@@]3(Cl)[C@@H](O)C[C@]2(C)[C@@]1(OC(=O)c1ccco1)C(=O)CCl [Mometasone furoate] (compound 10 µM) | -0.46
24 | CN(C)CCC(c1ccc(Br)cc1)c1ccccn1 (configuration not stated) [Brompheniramine (maleate)] (compound 10 µM) | 0.58
25 | Cc1nc2c([nH]1)-c1ccccc1N(C(=O)c1ccc(NC(=O)c3ccccc3-c3ccccc3)cc1)CC2 [Conivaptan (hydrochloride)] (compound 10 µM) | 0.65
26 | CC(C)=CCC[C@](C)(O)[C@H]1CC[C@]2(C)[C@@H]1[C@H](O)C[C@@H]1[C@@]3(C)CC[C@H](O)C(C)(C)[C@@H]3[C@@H](O)C[C@]12C [(20S)-Protopanaxatriol] (compound 10 µM) | -1.71
27 | O=C(CN1C(=O)C2(CCCC2)NC[C@H]1c1cc(F)cc(F)c1)Nc1ccc2c(c1)C[C@@]1(C2)C(=O)Nc2ncccc21 [MK-3207 (Hydrochloride)] (compound 10 µM) | -0.51
28 | OCc1cc(C(O)CNCCCCCCOCCCCc2ccccc2)ccc1O (configuration not stated) [Salmeterol (xinafoate)] (compound 10 µM) | 1.01
29 | NCCCC[C@H](NC(=O)[C@@H]1CCCN1C(=O)[C@@H]1CSSC[C@H](NC(=O)CNC(=O)CNC(=O)CN)C(=O)N[C@@H](Cc2ccc(O)cc2)C(=O)N[C@@H](Cc2ccccc2)C(=O)N[C@@H](CCC(N)=O)C(=O)N[C@@H](CC(N)=O)C(=O)N1)C(=O)NCC(N)=O [Terlipressin] (compound 10 µM) | 0.05
30 | Cc1cc2c(s1)Nc1ccccc1N=C2N1CCN(C)CC1 [Olanzapine] (compound 10 µM) | 0.77
31 | Cc1c(C(=O)NN2CCCCC2)nn(-c2ccc(Cl)cc2Cl)c1-c1ccc(I)cc1 (compound 10 µM) | -1.91
32 | c1cc(CN2CCCNCCNCCCNCC2)ccc1CN1CCCNCCNCCCNCC1 [Plerixafor (octahydrochloride)] (compound 10 µM) | -0.24
33 | COc1cc(/C=C/C(=O)O)ccc1O [Ferulic acid (sodium)] (compound 10 µM) | 0.56
34 | CC(C)(O)c1ccccc1CC[C@@H](SCC1(CC(=O)O)CC1)c1cccc(/C=C/c2ccc3ccc(Cl)cc3n2)c1 [Montelukast (sodium)] (compound 10 µM) | 0.45
35 | CC(C)COc1ccc(CNC(=O)N(Cc2ccc(F)cc2)C2CCN(C)CC2)cc1 [Pimavanserin tartrate] (compound 10 µM) | -3.99
36 | CN(C)CCOC(c1ccccc1)c1ccccc1 [Diphenhydramine (hydrochloride)] (compound 10 µM) | -0.32
37 | CN1CCCC(n2nc(Cc3ccc(Cl)cc3)c3ccccc3c2=O)CC1 (configuration not stated) [Azelastine (hydrochloride)] (compound 10 µM) | 0.6
